Bioassay records as filed in PubChem.
Rows were chosen to be rich in hits. Some 3.7% of all compounds tested hit in one or more screens of this group.
FBA Mtb inh: inhibitors of M. tuberculosis fructose-bisphosphate aldolase. P9WQA3. purified M. tuberculosis FBA, fluorescence read-out. inhibition, % at 1 µM. actives 2.3% (n = 360,000);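 further: 0% = vehicle and 100% = reference inhibitor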
UGM FP inh: blocks M. tuberculosis UGM enzyme; inhibition, % at 10 µM; P9WIQ1; actives 0.06% (n = 320,000); purified UGM, fluorescence polarization probe displacement; in the data active means inhibition above about 10%, passing the limit was not always enough
Target sequence (P9WIQ1 whole entry, looked up): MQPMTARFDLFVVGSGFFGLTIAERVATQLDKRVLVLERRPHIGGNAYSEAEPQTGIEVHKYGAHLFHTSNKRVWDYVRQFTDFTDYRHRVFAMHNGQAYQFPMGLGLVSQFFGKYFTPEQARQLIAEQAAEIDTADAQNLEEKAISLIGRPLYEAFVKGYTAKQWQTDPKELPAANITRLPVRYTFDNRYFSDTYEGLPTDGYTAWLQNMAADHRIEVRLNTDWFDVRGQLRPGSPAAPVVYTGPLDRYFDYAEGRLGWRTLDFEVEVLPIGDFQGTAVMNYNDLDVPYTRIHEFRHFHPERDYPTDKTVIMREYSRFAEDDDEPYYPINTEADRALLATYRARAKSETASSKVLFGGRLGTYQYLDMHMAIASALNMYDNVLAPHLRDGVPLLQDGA
Rv3671c protease: inhibits the M. tuberculosis serine protease Rv3671c; P9WHR9; inhibition, % at 5.96 µM; actives 0.048% (n = 320,000); in the data active means inhibition above about 38%;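 further: extracellular domain of Rv3671c used as enzyme; 0% = enzyme with DMSO and 100% = no enzyme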
GDH-TPI counter-1: counter-screen for M. tuberculosis FBA inhibitors: GDH-TPI coupled enzymes | GDH-TPI coupled enzyme counterscreen, NADH absorbance | inhibition, % at 4.8 µM | actives 1.2% (n = 360,000); in the data active means inhibition above about 30%;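 further: 0% = DMSO wells and 100% = wells lacking the enzyme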
FadD28 binding: M. tuberculosis FadD28 bisubstrate binding inhibition | actives 0.22% (n = 360,000) | FadD28 bisubstrate probe binding, fluorescence polarization | inhibition, % at 12.5 µM | AID 588549; in the data active means inhibition above about 8.5%, passing the limit was not always enough
Mtb betalactam: beta-lactam sensitization of Mtb H37Rv. actives 0.27% (n = 330,000). M. tuberculosis H37Rv growth with meropenem, percent inhibition. inhibition, % at 25 µM; call rule not given here;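 further: growth measured after seven days incubation then overnight dye step; 0% = bacteria only wells and 100% = bacteria with antibiotic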
Mtb FBA confirm: confirmation of M. tuberculosis fructose-bisphosphate aldolase inhibitors | shares compounds with FBA Mtb inh | purified M. tuberculosis FBA, fluorescence read-out | inhibition, % at 1 µM | actives 78% (n = 5,600);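 further: 0% = vehicle wells and 100% = reference inhibitor wells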
GDH-TPI counter-2: counter-screen for M. tuberculosis FBA inhibitors: GDH-TPI coupled enzyme inhibition. actives 81% (n = 5,600). shares compounds with FBA Mtb inh. GDH-TPI coupled enzyme counterscreen, fluorescence. inhibition, % at 1 µM; in the data active means inhibition above about 10%
Starred values were filed as active, the others as inactive. Unless noted, no stated cut-off is given here; in the data, active means inhibition above about 27%; inactive means the rest.

Results for COc1ccc(-c2ccc(C(=O)NCc3ccncc3)c3occc23)c(C)c1 ?
FBA Mtb inh: 111*; GDH-TPI counter-1: -8; FadD28 binding: -22; Mtb FBA confirm: active; GDH-TPI counter-2: active

What do the screens show for `NC(=O)COC(=O)c1cc(Cl)cc(Cl)c1N`?
FBA Mtb inh: 89*; UGM FP inh: 0; Rv3671c protease: -6; GDH-TPI counter-1: -6; FadD28 binding: -2; Mtb betalactam: -6; Mtb FBA confirm: active; GDH-TPI counter-2: active

How did COc1cccc2c1cc1c(=O)n(CC(=O)NCCCN3CCN(C)CC3)nc(C)n12 do in these assays?
FBA Mtb inh: 102*; UGM FP inh: 0; Rv3671c protease: -4; GDH-TPI counter-1: 14; FadD28 binding: 1; Mtb betalactam: -1; Mtb FBA confirm: 93*; GDH-TPI counter-2: 88*

How did S=C(c1ccc(-c2ccc(Br)cc2)o1)N1CCOCC1 do in these assays?
FBA Mtb inh: -3; UGM FP inh: 5; Rv3671c protease: 7; GDH-TPI counter-1: 18; FadD28 binding: -3; Mtb betalactam: -4

What do the screens show for `O=Nc1ccc(NO)c2ccccc12`?
FBA Mtb inh: 0; GDH-TPI counter-1: 21; FadD28 binding: 0

How did O=C(O)c1cccc(Nc2nc(-c3cc4ccccc4oc3=O)cs2)c1 do in these assays?
FBA Mtb inh: 28*; UGM FP inh: 1; GDH-TPI counter-1: 20; FadD28 binding: 0; Mtb betalactam: 3; Mtb FBA confirm: 84*; GDH-TPI counter-2: 72*

How did CC(C)c1nc(NCC2CCCO2)c(C#N)c2c1COC(C)(C)C2 (stereo unspecified) do in these assays?
FBA Mtb inh: 55*; UGM FP inh: -3; Rv3671c protease: -2; GDH-TPI counter-1: 8; FadD28 binding: -5; Mtb betalactam: 10; Mtb FBA confirm: 123*; GDH-TPI counter-2: 101*

How did O=C(NCc1ccc(F)cc1)c1c2c(nc3ccccc13)CCC2 do in these assays?
FBA Mtb inh: -1; UGM FP inh: -4; Rv3671c protease: 2; GDH-TPI counter-1: 4; FadD28 binding: -1; Mtb betalactam: -4

Results for COC(=O)/C(C#N)=C/c1c(N2CCN(c3ccc(OC)cc3)CC2)nc2c(C)cccn2c1=O ?
FBA Mtb inh: -4; UGM FP inh: 2; Rv3671c protease: 13; GDH-TPI counter-1: 7; FadD28 binding: 1; Mtb betalactam: 16

How did CC1=CNC(=O)CC(C)(C)C1 do in these assays?
FBA Mtb inh: -1; FadD28 binding: 0

Results for Cc1ccc2cc3c(nc2c1)N(c1ccccc1)CC3 ?
FBA Mtb inh: 47*; UGM FP inh: 2; Rv3671c protease: 6; GDH-TPI counter-1: 6; FadD28 binding: 0; Mtb betalactam: 3; Mtb FBA confirm: 5; GDH-TPI counter-2: -5

How did CCCCCCSc1cccc(-c2nc3ccc(C)cn3c2NC2CCCCC2)c1 do in these assays?
FBA Mtb inh: 4; UGM FP inh: 2; Rv3671c protease: -12; GDH-TPI counter-1: 6; FadD28 binding: 2; Mtb betalactam: -5

What do the screens show for `Cc1ccc(-n2nnnc2SCC(=O)c2c(N)n(C3CC3)c(=O)[nH]c2=O)c(C)c1`?
FBA Mtb inh: -1; UGM FP inh: -1; Rv3671c protease: -1; GDH-TPI counter-1: -1; FadD28 binding: -4; Mtb betalactam: -3

How did CC(=O)Nc1cc(-c2cccc(N)c2)cn2c(-c3ccccc3)cnc12 do in these assays?
FBA Mtb inh: 4; GDH-TPI counter-1: 9; FadD28 binding: 1

What do the screens show for `C[C@H](O)C(=O)C1=Nc2c(nc(N)[nH]c2=O)NC1`?
FBA Mtb inh: 27*; UGM FP inh: 0; Rv3671c protease: 3; GDH-TPI counter-1: 19; FadD28 binding: 0; Mtb betalactam: -2; Mtb FBA confirm: 41*; GDH-TPI counter-2: 33*

What do the screens show for `Nc1c(C(=O)NCc2ccco2)c2nc3ccccc3nc2n1CCN1CCOCC1`?
FBA Mtb inh: 72*; UGM FP inh: 0; Rv3671c protease: -10; GDH-TPI counter-1: 14; FadD28 binding: -5; Mtb betalactam: 2; Mtb FBA confirm: 108*; GDH-TPI counter-2: 89*
